# Experimental data taken from PubChem BioAssay (NCI).
# This is part of a sample that, as a whole, favours compounds with a hit. Of some 83,000 tested, about 20% had one in any assay.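 Percent growth is the endpoint: 0 to 100 indicates growth inhibition (40 means 60% inhibition), 0 means no net growth, and negative values indicate cell death.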 A number with no mark means an inactive call. Active and inactive are the calls of the source. The calls were made as follows: active = growth percent below 10; inactive = the rest.
# Tests used:
# Experiment in all cases: NCI-60 one-dose screen, 48 h (100 = growth as untreated, 0 = no growth, -100 = all killed)
# Settings in all cases: 10 µM unless noted
# MOLT-4 leukemia = test system: MOLT-4 leukemia
# SR leukemia = test system: SR leukemia
# RPMI-8226 leukemia = test system: RPMI-8226 leukemia
# OVCAR-8 ovarian = test system: OVCAR-8 ovarian
# OVCAR-5 ovarian = test system: OVCAR-5 ovarian
# OVCAR-4 ovarian = test system: OVCAR-4 ovarian
# SK-OV-3 ovarian = test system: SK-OV-3 ovarian
# IGROV1 ovarian = test system: IGROV1 ovarian
# OVCAR-3 ovarian = test system: OVCAR-3 ovarian
# HS 578T breast = test system: HS 578T breast
# NCI/ADR-RES ovarian = test system: NCI/ADR-RES ovarian
# T-47D breast = test system: T-47D breast
# MDA-MB-435 melanoma = test system: MDA-MB-435 melanoma
# SW-620 colon = test system: SW-620 colon
# MCF7 breast = test system: MCF7 breast
# HCT-116 colon = test system: HCT-116 colon
# HCC-2998 colon = test system: HCC-2998 colon
# KM12 colon = test system: KM12 colon
# BT-549 breast = test system: BT-549 breast
Compound,growth (MOLT-4 leukemia),growth (SR leukemia),growth (RPMI-8226 leukemia),growth (OVCAR-8 ovarian),growth (OVCAR-5 ovarian),growth (OVCAR-4 ovarian),growth (SK-OV-3 ovarian),growth (IGROV1 ovarian),growth (OVCAR-3 ovarian),growth (HS 578T breast),growth (NCI/ADR-RES ovarian),growth (T-47D breast),growth (MDA-MB-435 melanoma),growth (SW-620 colon),growth (MCF7 breast),growth (HCT-116 colon),growth (HCC-2998 colon),growth (KM12 colon),growth (BT-549 breast)
CCC(O)(CN)c1ccccc1 (stereo unspecified),105%,100%,102%,97%,105%,111%,98.4%,97.9%,114%,102%,105%,99.6%,105%,100%,102%,99.8%,106%,103%,
COc1cc(NCCCN=C(N)N)c2ncccc2c1,94.1%,102%,85.4%,81.2%,86.2%,-95.8% (active),93.4%,36%,7.99% (active),88.8%,108%,-0.911% (active),103%,92.8%,,78.1%,94.3%,49.3%,65.9%
N#C[Se]Cc1cc(-c2ccccc2)n(-c2ccc(S(N)(=O)=O)cc2)n1,-28.4% (active),-32.5% (active),-33.5% (active),6.01% (active),-42.6% (active),2.52% (active),-42.6% (active),-35.6% (active),-80.6% (active),-17.6% (active),35.4%,-1.52% (active),-28.8% (active),-18.4% (active),-26.1% (active),-59.4% (active),25.1%,-78.9% (active),
CC(=O)O[C@H](C[C@H](C(C)C)N(C)C(=O)[C@@H](NC(=O)[C@H]1CCCCN1C)C(C)(C)C)c1nc(C(=O)N[C@@H](Cc2ccccc2)C[C@H](C)C(=O)O)cs1,6.26% (active),2.59% (active),16.8%,8.74% (active),32%,41.6%,28.6%,18.9%,-14.6% (active),16.7%,12.3%,45.6%,-47% (active),24.5%,16.4%,0.775% (active),8.37% (active),6.93% (active),
Nc1ccc2c(c1)oc1ccccc12,85%,91%,79.3%,107%,98.3%,103%,115%,110%,103%,104%,95.1%,97%,94.7%,,83.2%,99.8%,97.6%,106%,97.9%
CC(C)=CCC[C@H](C(=O)O)[C@@H]1CC[C@]2(C)C3=C(CC[C@@]12C)[C@@]1(C)CC[C@H](O)C(C)(C)[C@@H]1CC3,88.6%,91.8%,88.8%,96.4%,96.8%,103%,96.7%,103%,107%,99.9%,102%,92.5%,103%,105%,88.9%,78.5%,100%,99.7%,
OCCNC(Cc1ccccc1)c1ccc2c(c1)OCO2 (stereo unspecified),82.6%,99.1%,102%,98.7%,105%,117%,74.7%,107%,100%,103%,102%,60%,108%,109%,92.9%,86.3%,99.3%,101%,
CC12CCC(O)CC1=CCC1C2CCC2(C)C(O)CCC12 (stereo unspecified),114%,106%,94.6%,112%,97.3%,110%,118%,113%,104%,105%,110%,99.4%,104%,105%,116%,104%,109%,105%,
COC(=O)[C@@H](C)C[C@H](Cc1ccccc1)NC(=O)c1nc([C@@H](C[C@H](C(C)C)N(C)C(=O)[C@@H](NC(=O)[C@H]2CCCN2C)C(C)C)OC(C)=O)sc1C,15.3%,5.28% (active),20.6%,14.5%,30.7%,49.9%,1.93% (active),27.4%,-9.82% (active),18.8%,4.35% (active),43.2%,-18.4% (active),20.1%,,,13.5%,11.9%,-12.7% (active)
CC(C)CCC1(CCCl)C(=O)NC(=O)NC1=O,112%,102%,103%,101%,101%,99.4%,102%,108%,116%,106%,102%,105%,97%,98.9%,96.4%,100%,107%,108%,
c1cc2c(c3c1CCNC3)OCO2,100%,93%,109%,107%,108%,110%,92.6%,99.9%,118%,112%,101%,90.4%,106%,112%,92.7%,99%,102%,106%,
CC[C@]12C=CCN3CC[C@@]4(c5ccc(OC)cc5N(C)[C@H]4[C@@](O)(C(=O)OC)[C@@H]1OC(=O)CCCC[P+](c1ccccc1)(c1ccccc1)c1ccccc1)[C@@H]32,5.66% (active),17.9%,15.4%,18.6%,23.8%,5.22% (active),-2.96% (active),-36.4% (active),-0.293% (active),9.79% (active),91.6%,4.99% (active),-19.7% (active),29.4%,,8.03% (active),,3.15% (active),-1.04% (active)
CC(=O)O[C@H]1CC[C@]2(C)[C@H]3CC[C@]4(C)[C@@H](OC(C)=O)CC[C@H]4[C@@H]3[C@@H](C)[C@]2(O)C1,87.9%,96.1%,100%,115%,108%,110%,117%,116%,127%,110%,98.9%,106%,,104%,104%,98.1%,108%,109%,113%
Cc1cc(N(CCCl)CCCl)ccc1/C=N\NC(=O)c1ccncc1,58.8%,47.9%,90.6%,61.9%,54.5%,89.1%,95.4%,87%,90.8%,109%,80.5%,54.4%,89.1%,,62%,78.8%,107%,95.6%,75.1%
Cc1cccc(N2CCN(C(C)C#N)CC2)c1 (stereo unspecified),106%,98.2%,104%,106%,103%,114%,102%,108%,109%,96.3%,96.9%,98.4%,98.4%,,99.3%,108%,96.9%,108%,92.4%
COc1cc2c(=O)n(C3CCCCCCC3)c3c4cc[nH]c4ncc3c2cc1OC,40.6%,17.4%,50.1%,43.7%,79.3%,-9.58% (active),36.5%,48.4%,36.8%,2.28% (active),40.5%,39.5%,57.9%,56.8%,39.1%,31.5%,96.2%,19.1%,
